According to the supplement of paper PMC8253809:
Where “and” joins values, the source holds several entries; their conditions need not be identical. Equal values may be shown once.

Legend:
Assay in all cases: growth inhibition (% activity, log2 RLU normalised to DMSO / staurosporine); higher = more growth inhibition
Settings in all cases: 33 µM
DIPGX29 = system: DIPGX29 (H3.3 K27M diffuse intrinsic pontine glioma line)
Method in brief: (§1)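 The growth-inhibition value is the median over replicates. pHGG cell lines and H9-derived neural stem cells on Geltrex-coated 384-well plates received approved drugs by pin tool at a single final concentration of about 33 μM, in triplicate, for 7 days at 37 °C, 5% CO2. CellTiter-Glo luminescence was log2-transformed and normalised per plate to % activity between solvent and positive control wells.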

DIPGX37 = system: DIPGX37 (H3.3 K27M diffuse intrinsic pontine glioma line)
Method in brief: as §1

DIPGX7 = system: DIPGX7 (H3.3 K27M diffuse intrinsic pontine glioma line)
Method in brief: as §1

DIPGX9 = system: DIPGX9 (diffuse intrinsic pontine glioma line)
Method in brief: as §1

HGGX39 = system: HGGX39 (paediatric high-grade glioma line)
Method in brief: as §1

HGGX6 = system: HGGX6 (H3.3 G34R paediatric high-grade glioma line)
Method in brief: as §1

HNSC = system: HNSC
Method in brief: as §1

SUDIPGIV = system: SUDIPGIV (diffuse intrinsic pontine glioma line)
Method in brief: as §1

SUDIPGVI = system: SUDIPGVI (diffuse intrinsic pontine glioma line)
Method in brief: as §1

SUDIPGXIII = system: SUDIPGXIII (diffuse intrinsic pontine glioma line)
Method in brief: as §1

Structure (SMILES)	growth inhibition (DIPGX29)	growth inhibition (DIPGX37)	growth inhibition (DIPGX7)	growth inhibition (DIPGX9)	growth inhibition (HGGX39)	growth inhibition (HGGX6)	growth inhibition (HNSC)	growth inhibition (SUDIPGIV)	growth inhibition (SUDIPGVI)	growth inhibition (SUDIPGXIII)
CN1CCN(c2c(F)cc3c(=O)c(C(=O)O)cn4c3c2OCN4C)CC1	0.647%	0.371%	3.3%	2.03%	2.92%	3.21%	2.71%	1.21%	4.19%	-0.0388%
CC(C)(O/N=C(\C(=O)N[C@@H]1C(=O)N2C(C(=O)[O-])=C(C[n+]3ccccc3)CS[C@H]12)c1csc(N)n1)C(=O)O	-0.082%	3.29%	2.31%	0.416%	1.23%	-0.0518%	1.13%	-0.671%	2.58%	0.376%
CC(C)C[C@H](NC(=O)[C@H](O)[C@H](N)Cc1ccccc1)C(=O)O	1.26%	0.0198%	0.163%	-1%	-2.32%	1.9%	0.429%	-2.58%	0.754%	0.189%
Clc1cccc(Cl)c1NC1=NCCN1	1.49%	-3.42%	1.12%	0.614%	1.32%	0.951%	2.98%	0.943%	-1.83%	-1.09%
CC[C@@H]([C@H](C)O)n1ncn(-c2ccc(N3CCN(c4ccc(OC[C@@H]5CO[C@@](Cn6cncn6)(c6ccc(F)cc6F)C5)cc4)CC3)cc2)c1=O	-3.19%	-0.0907%	-0.181%	-2.09%	-0.245%	-1.15%	-2.54%	-2.62%	-1.64%	0.673%
Clc1ccc(C(c2ccccc2Cl)C(Cl)Cl)cc1 (stereo not given)	-1.94%	-1.47%	-1.72%	-0.6%	-0.428%	-0.0252%	-1.09%	-1.24%	-1.05%	1.43%
CC(=O)O[C@H]1C[C@@H]2CC[C@@H]3[C@H](CC[C@@]4(C)[C@H]3C[C@H]([N+]3(C)CCCCC3)[C@@H]4OC(C)=O)[C@@]2(C)C[C@@H]1N1CCCCC1	0.923%	-0.759%	1.01%	1.13%	1.15%	-0.813%	1.96%	-0.377%	1.82%	-0.269%
CNC(=O)c1cc(Oc2ccc(NC(=O)Nc3ccc(Cl)c(C(F)(F)F)c3)cc2)ccn1	35.1%	67.2%	28.2%	25.6%	50.7%	32%	76.1%	41.2%	60.7%	69.3%
C[C@@](Cc1ccc(O)c(O)c1)(NN)C(=O)O	-0.229%	0.519%	-0.935%	2.31%	-0.733%	0.427%	-1.19%	0.65%	2.9%	1.25%
COC(=O)[C@H](c1ccccc1Cl)N1CCc2sccc2C1	-1.33%	-0.314%	-0.551%	-0.762%	-0.681%	-0.144%	-2.08%	-1.84%	0.653%	1.29%
CC(C(=O)O)c1cccc(C(=O)c2ccccc2)c1 (stereo not given)	-0.509%	-1.31%	-0.656%	-0.0225%	1.05%	0.639%	0.455%	-5.26%	1.35%	-0.582%
COc1cccc2c1C(=O)c1c(O)c3c(c(O)c1C2=O)C[C@@](O)(C(C)=O)C[C@@H]3O[C@H]1C[C@H](N)[C@H](O)[C@H](C)O1	55.5%	56.5%	54.9%	43.6%	53%	56.3%	62.2%	57.2%	46.8%	66.3%
O=C(O)c1cc(=O)c2ccccc2o1	-0.199%	-0.128%	0.253%	1.55%	0.445%	-1.13%	-0.975%	0.468%	2.48%	0.672%
CCn1cc(C(=O)O)c(=O)c2cc(F)c(N3CCNCC3)nc21	-0.406%	0.315%	-0.279%	-2.11%	0.108%	-1.99%	2.46%	0.478%	0.763%	0.429%
C/C(O)=C(\C#N)C(=O)Nc1ccc(C(F)(F)F)cc1	3.56%	5.04%	3.25%	5.83%	5.87%	5.21%	2.85%	9.89%	4.21%	-15.3%
O=C(O)c1ccc(NC(=O)[C@H](Cc2ccc(O)cc2)NC(=O)c2ccccc2)cc1	-3.5%	-1.5%	-2.53%	-1.13%	-2.55%	-0.845%	-2.41%	-2.35%	0.761%	-0.558%
CN1CCCCC1CCN1c2ccccc2Sc2ccc([S+](C)[O-])cc21 (stereo not given)	-1.62%	1.07%	-1.12%	-0.108%	-0.329%	-0.926%	1.22%	-1.02%	-0.796%	1.03%
CC1(C)S[C@@H]2[C@H](NC(=O)[C@H](N)c3ccc(O)cc3)C(=O)N2[C@H]1C(=O)O	-2.54% and 1.43%	-2.93% and 3.86%	-1.48% and 1.69%	0.486% and 1.84%	0.0264% and 2.87%	0.163% and 3.37%	-3.3% and 1.46%	-1.85% and 0.698%	-2.12% and 2.79%	7.41% and 0.66%
O=P(O)(O)C(O)(Cn1ccnc1)P(=O)(O)O	0.235%	2.6%	0.072%	1.97%	2.08%	1.84%	1.26%	1.08%	4.43%	-0.376%
c1ccc(-c2ccc(C(c3ccccc3)n3ccnc3)cc2)cc1 (stereo not given)	3.65%	2.9%	5.02%	5.27%	9.63%	5.19%	11.5%	13.7%	2.63%	-0.141%

Structure (SMILES)	growth inhibition (DIPGX29)	growth inhibition (DIPGX37)	growth inhibition (DIPGX7)	growth inhibition (DIPGX9)	growth inhibition (HGGX39)	growth inhibition (HGGX6)	growth inhibition (HNSC)	growth inhibition (SUDIPGIV)	growth inhibition (SUDIPGVI)	growth inhibition (SUDIPGXIII)
CN1CCN(C2=Nc3ccccc3Oc3ccc(Cl)cc32)CC1	-0.96%	1.38%	-0.128%	1.22%	6.27%	-0.859%	1.57%	4.37%	-2.03%	0.859%
COC(=O)C1=C(C)NC(C)=C(C(=O)OC2CCCN(Cc3ccccc3)C2)C1c1cccc([N+](=O)[O-])c1 (stereo not given)	3.05%	0.403%	2.15%	3.22%	6.94%	-0.555%	33.4%	3.22%	-1.31%	2.1%
CCN(Cc1ccncc1)C(=O)C(CO)c1ccccc1 (stereo not given)	-2.54%	-1.96%	-1.34%	-0.78%	-1.19%	0.149%	-4.87%	-1.01%	-0.507%	-1.24%
C[C@@H]1[C@H](O)[C@@H](C)/C=C/C=C/C=C/C=C/C=C/C=C/C=C/[C@H](O[C@@H]2O[C@H](C)[C@@H](O)[C@H](N)[C@@H]2O)C[C@@H]2O[C@](O)(C[C@@H](O)C[C@@H](O)[C@H](O)CC[C@@H](O)C[C@@H](O)CC(=O)O[C@H]1C)C[C@H](O)[C@H]2C(=O)O	1.5%	0.689%	0.985%	2.51%	1.45%	3.13%	2.79%	-0.529%	0.154%	1.88%
CCN[C@H]1C[C@H](C)S(=O)(=O)c2sc(S(N)(=O)=O)cc21	1.81%	-1.68%	1.05%	0.778%	2.3%	0.627%	4.56%	-0.668%	4.36%	0.067%
CCCN[C@H]1CCc2nc(N)sc2C1	-1.19% and -0.0554%	-0.814% and -5.15%	-0.691% and -0.331%	-0.203% and -1.15%	-0.555% and -2.37%	3.71% and 0.0769%	-2.69% and 0.0733%	-0.717% and -1.61%	-0.616% and -4.53%	-6.77% and -0.361%
CO/N=C(\C(=O)N[C@@H]1C(=O)N2C(C(=O)O)=C(Cn3ccc(=N)n3CCO)CS[C@H]12)c1csc(N)n1	-0.673%	1.46%	0.0521%	0.497%	-0.232%	0.395%	-1.19%	-0.702%	0.0229%	1.31%
COC(=O)Nc1nc2cc([S+]([O-])c3ccccc3)ccc2[nH]1 (stereo not given)	4.96%	6.45%	4.77%	5.87%	4.89%	4.72%	19.2%	6.67%	5.46%	0.605%
NC(=O)OCC(COC(N)=O)c1ccccc1	1.09%	2.98%	1.52%	0.912%	0.666%	0.329%	2.74%	0.15%	2.19%	1.32%
OC(Cn1cncn1)(Cn1cncn1)c1ccc(F)cc1F	0.884%	-0.267%	1.06%	1.31%	1.3%	1.42%	1.54%	-0.234%	1.91%	0.862%
C[C@]12CC[C@@H]3c4ccc(O)cc4C[C@@H](CCCCCCCCC[S+]([O-])CCCC(F)(F)C(F)(F)F)[C@H]3[C@@H]1CC[C@@H]2O (stereo not given in full)	0.0636%	0.16%	0.804%	-0.923%	8.06%	-1.09%	2%	-0.255%	-0.348%	2.55%
CN1C(C(=O)Nc2ccccn2)=C(O)c2sccc2S1(=O)=O	-1.4%	1.63%	-0.195%	1.24%	0.358%	0.485%	-0.824%	-4.89%	0.891%	-0.625%
O=C([O-])C(O)[C@H](O)[C@@H](O)[C@H](O)[C@H](O)CO.O=C([O-])C(O)[C@H](O)[C@@H](O)[C@H](O)[C@H](O)CO.[Ca+2] (stereo not given in full)	2.16%	4.54%	2.65%	1.24%	2.2%	1.87%	2.4%	0.563%	2.72%	-0.395%
CC[C@H]1OC(=O)C[C@@H](O)[C@H](C)[C@@H](O[C@@H]2O[C@H](C)[C@@H](O)[C@H](N(C)C)[C@H]2O)[C@@H](CCN2C[C@H](C)C[C@H](C)C2)C[C@@H](C)C(=O)/C=C/C(C)=C/[C@@H]1CO[C@@H]1O[C@H](C)[C@@H](O)[C@@H](OC)[C@H]1OC	-3.18%	-1.96%	-0.192%	-2.36%	-3.76%	-3.98%	3.6%	-3.04%	-5.87%	1.2%
O=c1oc2cc(O)ccc2s1	1.14%	3.19%	6.79%	1.73%	8.04%	3.75%	2.15%	1.11%	5.42%	28.9%
CC1Cc2ccccc2N1NC(=O)c1ccc(Cl)c(S(N)(=O)=O)c1 (stereo not given)	-2.32%	0.265%	-1.54%	-0.538%	0.759%	0.259%	-4.15%	-2.59%	-1.16%	-1.46%
Cc1ccc(NC(=O)c2ccc(CN3CCN(C)CC3)cc2)cc1Nc1nc(-c2cccnc2)cs1	8.55%	4.57%	8.77%	6.79%	15.1%	9.96%	9.74%	7.78%	9.06%	2.08%
CC(C)CC(N)=O	0.179%	0.749%	-0.469%	-0.164%	0.0712%	1.61%	-1.96%	-1.02%	-0.151%	-12.8%
COC(=O)[C@@H]1CC2=CC(=O)CC[C@]2(C)[C@@]23O[C@@H]2C[C@@]2(C)[C@@H](CC[C@@]24CCC(=O)O4)[C@H]13	0.0665%	2.47%	-0.276%	0.756%	1.45%	1.56%	-0.69%	0.898%	1.05%	0.0503%
NCC1OC(OC2C(N)CC(N)C(OC3OC(CO)C(O)C(N)C3O)C2O)C(N)C(O)C1O (stereo not given)	-1.38%	0.63%	0.452%	-1.1%	1.6%	-1.9%	30.8%	-0.143%	-4.48%	-1.57%
